Bioassay records from PubChem.
DUSP3 inh = VHR1 phosphatase inhibitors, primary screen, biochemical, absorbance, uHTS | recombinant VHR phosphatase, pNPP absorbance | 0.52% of 290,000 active | inhibition, % at 13.3 µM | AID 1654, 2009; in the data active means inhibition above about 50%
TcdB GH inh = TcdB glycohydrolase inhibitors, primary screen, biochemical, single point, plate reader; 0.24% of 350,000 active; inhibition, % at 9.99 µM; TcdB glycohydrolase enzymatic assay; AID 652162, 2013; Toxin B (Clostridioides difficile), P18177; in the data active means inhibition above about 10%
PrPC TRFRET = inhibitors of human cell surface prion protein PrPC, primary screen, cell-based, TR-FRET | Major prion protein (Homo sapiens), P04156 | 0.43% of 370,000 active | inhibition, % at 13.8 µM | TR-FRET read-out; in the data active means inhibition above about 24%; further: 0% = median of the test wells and 100% = reference compound wells
PrPC confirm = confirmation of inhibitors of cell surface human prion protein, confirmation, cell-based, TR-FRET | shares compounds with PrPC TRFRET | cell surface PrPC level | inhibition, % at 13.8 µM | 65% of 1,500 active; in the data active means inhibition above about 25%
LD9 tox = cytotoxicity in LD9 cells, cytotoxicity control for cell surface PrPc inhibitor project, cell-based, luminescence, high throughput; luminescence viability; 29% of 1,500 active; inhibition, % at 13.8 µM; shares compounds with PrPC TRFRET; AID 743201, 2013; in the data active means inhibition above about 9.5%
* hit, by the source's call; . = no result shown; ! = not confirmed by another sample. Compounds with a hit are over-represented: about 0.82% of the library has one in this group of screens.

SMILES | DUSP3 inh | TcdB GH inh | PrPC TRFRET | PrPC confirm | LD9 tox
C[C@H](CO)N1C[C@H](C)[C@@H](CN(C)C(=O)CN(C)C)Oc2cc(C#CC(C)(C)O)ccc2S1(=O)=O | . | 1 | . | . | .
O=C(CSCCO)Nc1cccc([N+](=O)[O-])c1 | -4 | . | -25 | . | .
CCOc1ccc(/C(O)=C2/C(=O)C(=O)N(c3ccccn3)C2c2ccc(F)cc2)c(C)c1 (configuration not stated) | -14 | -1 | 29* | 63* | -6
CN(C)C(=O)C[C@H]1CC[C@H]2[C@H](COc3ccc(NC(=O)C4CCCC4)cc3C(=O)N2C)O1 | . | 1 | . | . | .
CCC(Sc1ncnc2sc(C)c(C)c12)C(=O)OC (configuration not stated) | 23 | . | 80* | 106* | -2
CC=Cc1ccc2n(c1=O)C[C@H]1[C@H](CO)[C@@H](C(=O)N3CCCCC3)N(Cc3ccccc3)[C@@H]21 (mixture of isomers) | . | 1 | . | . | .
O=C(Nc1ccccc1)c1ccc(CSc2ncccn2)cc1 | 12 | . | 37* | 38* | 2
c1ccc2[nH]c(CNc3nc(N4CCOCC4)nc4c3ncn4-c3ccsc3)nc2c1 | . | . | 12 | . | .
Clc1cccc(CNc2nc(-c3ccccn3)nnc2-c2ccccc2)c1 | . | . | 29* | 37* | 43*
CO[C@H]1CN(C)C(=O)c2cc(NS(=O)(=O)c3ccccc3C)ccc2OC[C@H](C)NC[C@H]1C | . | 0 | . | . | .
COCC(=O)N1[C@H](CO)[C@H](c2ccc(-c3cccc(OC)c3)cc2)C12CN(C(C)=O)C2 | . | -1 | . | . | .
CC(C)(C)c1csc(NC(=O)c2cccnc2Cl)n1 | . | 3 | 2 | . | .
O=C(N/N=C/c1ccsc1)C1CC1 | 8 | 1 | 1 | . | .
C[C@@H]1CN([C@H](C)CO)C(=O)c2c(c3ccccc3n2C)-c2ccccc2CO[C@H]1CN(C)C(=O)[C@@H]1CCCN1C | . | 0 | . | . | .
CN(C)c1ccc(CC(=O)N2CCCC(c3cc(C(=O)Nc4ccc(F)c(Cl)c4)no3)C2)cc1 (configuration not stated) | . | 0 | 27* | 19 | 9
CCOC(=O)c1nnn(-c2nonc2N)c1-c1ccc(Cl)cc1 | 9 | 9 | 6 | . | .
C[C@H]1CN([C@@H](C)CO)C(=O)c2cc(NC(=O)Cc3cn(C)c4ccccc34)ccc2O[C@H]1CN(C)Cc1ccc(C(=O)Nc2ccccc2N)cc1 | . | -1 | . | . | .
Cc1ccc(CNC(=O)C2CCN(c3nn4c(=O)cc(C)nc4s3)CC2)cc1 | -17 | 0 | -1 | . | .
CC(=O)N1CCN(C(=S)c2ccc([N+](=O)[O-])cc2)CC1 | -20 | . | -12 | . | .
CC(C)N1C(=O)CC(Nc2cccc3cccc(N)c23)C1=O (configuration not stated) | 8 | 1 | -7 | . | .
O=C(C[C@H]1CC[C@@H]2[C@H](COC[C@H](O)CN2C(=O)c2ccc(F)cc2)O1)Nc1nccs1 | . | -1 | . | . | .
CCc1cc2c(=O)c(-c3ccc4c(c3)OCCO4)coc2cc1OS(C)(=O)=O | 12 | 1 | 36* | 31* | 6
Cc1ccc(/C=N/Nc2nc3ccccc3[nH]2)s1 | -8 | . | 27* | 10 | 5
O=S(=O)(c1ccc(F)cc1)N1CCCCN2[C@@H](CO)[C@H](c3ccc(-c4ccccc4F)cc3)[C@@H]2C1 | . | 0 | . | . | .
C(=N\Nc1nc2ccccc2[nH]1)/c1c[nH]c2ccccc12 | 5 | . | 33* | 5 | 4
SMILES | DUSP3 inh | TcdB GH inh | PrPC TRFRET | PrPC confirm | LD9 tox
CCCCC(=O)NC(c1ccccc1Cl)c1ccc2cccnc2c1O (configuration not stated) | -6 | 2 | 39* | 32* | 30*
C[C@H](CO)N1C[C@H](C)[C@H](CN(C)Cc2ccc(C(F)(F)F)cc2)Oc2c(NC(=O)CCCCCC(=O)Nc3ccccc3N)cccc2C1=O | . | 0 | . | . | .
COCC(=O)Nc1ccc2c(c1)C(=O)N(C)C[C@@H](OC)[C@H](C)CN(Cc1ccncc1)[C@@H](C)CO2 | . | 1 | . | . | .
Cc1ccc(C(=O)Nc2nnc(CC(=O)N/N=C/c3ccncc3)s2)cc1 | 1 | -1 | -1 | . | .
CCOc1ccc(NC(=O)C2CCCN(S(=O)(=O)c3ccc4c(c3)C(C)(C)C(=O)N4C)C2)cc1 (configuration not stated) | . | -1 | 39* | 33* | -4
CCCNC(=O)[C@H]1[C@H](CO)[C@H]2Cn3c(ccc(-c4cccnc4)c3=O)[C@@H]1N2C(=O)Nc1ccccc1 | . | -1 | . | . | .
COc1ccccc1CNC(=O)C[C@@H]1C[C@@H]2c3cc(NC(=O)C4CCC4)ccc3O[C@@H]2[C@@H](CO)O1 | . | -6 | . | . | .
CC=Cc1ccc2n(c1=O)C[C@H]1[C@H](CO)[C@@H](C(=O)NCCC)[C@@H]2N1Cc1ccccc1 (mixture of isomers) | . | 0 | . | . | .
S=c1[nH]nc(-c2cccc(Br)c2)o1 | 2 | . | 25* | 36* | -3
CC1CCCN(CCCNC(=O)c2ccc(NC(=O)C3=CSCCO3)cc2)C1 (configuration not stated) | 2 | 0 | -6 | . | .
COC(=O)c1[nH]c2c(c1C)C(=O)CC(c1ccc(OC)c(OC)c1)C2 (configuration not stated) | 2 | 1 | 3 | . | .
O=C(NCc1ccco1)C1OCCc2ccccc21 (configuration not stated) | 17 | . | -6 | . | .
COc1cc(C2c3cc4c(cc3OC(N3CCCCC3)C2C)OCO4)cc(OC)c1O (configuration not stated) | . | -13 | 11 | . | .
CCOC(=O)N1CCN(C(=O)CN(C)S(=O)(=O)c2ccc(OC)c(OC)c2)CC1 | 21 | . | 0 | . | .
COc1ccccc1CNC(=O)C[C@@H]1CC[C@H]2[C@@H](COC[C@@H](O)CN2Cc2cccc(-c3ccncc3)c2)O1 | . | 1 | . | . | .
CCC(C)NC(=O)C(NS(=O)(=O)c1ccc2c(c1)c(=O)n(C)c(=O)n2C)c1ccccc1 (configuration not stated) | 19 | 1 | 42* | 8 | -1
COc1ccc(-n2ncc3c(N4CCC(C(N)=O)CC4)ncnc32)cc1 | 21 | . | 36* | 29* | -4
O=C(C1CCOCC1)N1CC[C@@H]2[C@H]1c1cc(-c3ccc(F)cc3)ccc1N[C@@H]2CO | . | -1 | . | . | .
Nc1ncnc2c1ncn2[C@@H]1O[C@H](CO)[C@@H](O)[C@@H]1O | . | -7 | 8 | . | .
COc1ccc2[nH]c(C(=O)N/N=C/c3ccc(O)cc3O)cc2c1 | . | 0 | 32* | 40* | 19*
c1ccc(CCNc2ncnc3ccccc23)cc1 | -10 | 1 | 19 | . | .
c1cnc2c(c1)ccc1cccnc12 | 2 | 2 | 25* | 25* | 14*!
CCOc1ccc2[nH]c(C)c(CN3CCOCC3)c(=O)c2c1 | 12 | 0 | 32* | 3 | -3
COc1ccccc1S(=O)(=O)N[C@@H]1CC[C@@H](CCNC(=O)C2CC2)O[C@H]1CO | . | 0 | . | . | .
CN(C)C(=O)C[C@@H]1CC[C@H]2[C@@H](COC[C@H](O)CN2Cc2nccs2)O1 | . | 1 | . | . | .
COCc1c(C(=O)N2CCc3ccccc32)oc2ccccc12 | 7 | 2 | 26* | 3 | -4
OC[C@@H]1CN(Cc2ccc(Cl)cc2)C[C@H](n2cnc3c(NC4CCCC4)ncnc32)O1 | . | 0 | 28* | 35* | -5
O=C(C[C@@H]1C[C@H]2c3cc(NC(=O)CC4CC4)ccc3O[C@H]2[C@@H](CO)O1)NCCN1CCCCC1 | . | -1 | . | . | .
CCC(=O)N1[C@@H]2Cn3c(ccc(-c4ccccc4)c3=O)[C@H]1[C@@H](C(=O)N1CCc3ccccc3C1)[C@@H]2CO | . | 0 | . | . | .
COCCNC(=O)C[C@H]1CC[C@@H]2[C@H](COc3ccc(NC(=O)c4cnccn4)cc3C(=O)N2C)O1 | . | 0 | . | . | .
